Source: the supplement of paper PMC10981050
“And” between values parts separate entries of the source, which are not always exact repeats. Equal entries are not always repeated. Structures can show the parent of a compound that is named as a salt.

Tests used:
Assay in all cases: cell viability relative to vehicle control; higher = less cytotoxic
Details in all cases: 10 µM
K562 = test system: K562
Summary of the method: (§1)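 Mutant clones made by CRISPR editing and their isogenic wild-type counterparts, from four leukaemia lines, were exposed to a single 10 µM dose of each library compound for 48 h. The supernatant was then removed and CellTiter-Glo luminescence was read. Viability was reported as percent of the on-plate vehicle control.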

MARIMO = test system: MARIMO
Summary of the method: as §1

MOLM14 = test system: MOLM14
Summary of the method: as §1

OCI-AML2 = test system: OCI-AML2
Summary of the method: as §1

Compound | cell viability (K562; SRSF2 genotype: SRSF2 P95H/wt) | cell viability (K562; SRSF2 genotype: SRSF2 wt/wt) [%] | cell viability (MARIMO; SRSF2 genotype: SRSF2 P95H/wt) [%] | cell viability (MARIMO; SRSF2 genotype: SRSF2 wt/wt) [%] | cell viability (MOLM14; SRSF2 genotype: SRSF2 P95H/wt) [%] | cell viability (MOLM14; SRSF2 genotype: SRSF2 wt/wt) [%] | cell viability (OCI-AML2; SRSF2 genotype: P95H/wt) [%] | cell viability (OCI-AML2; SRSF2 genotype: wt/wt) [%]
CC(C)NCC(O)c1ccc(NS(C)(=O)=O)cc1 (stereo not given) [Sotalol HCl] | 106% and 102% | 95.7 | 101 | 109 | 104 | 102 | 106 | 102
COC(=O)Nc1nc2cc([S+]([O-])c3ccccc3)ccc2[nH]1 (stereo not given) [Oxfendazole] | 50.5% and 57.7% | 58.5 | 55.2 | 49.4 | 70.5 | 70.4 | 80 | 78
COc1cc(NC(=O)c2ccccn2)ccc1Cl | 85.2% and 86.2% | 94.1 | 87.1 | 92.4 | 99 | 95.3 | 88.4 | 80
CC(C)(O)CNc1ncc(-c2ccnc(Nc3ccnc(Cl)c3)n2)c(CC2CC2)n1 | 41.9% and 40.5% | 36.9 | 39.5 | 41.2 | 8.93 | 9.79 | 5.49 | 12.8
O=C1NCCc2[nH]c(-c3ccncc3)cc21 | 50.4% and 42% | 63.5 | 12.7 | 7.5 | 1.91 | 0.86 | 4.1 | 14.9
Fc1ccc(Cl)cc1-c1nc(Nc2ccncc2)c2nccnc2n1 | 86.8% and 88.9% | 79.9 | 92.1 | 104 | 108 | 96 | 104 | 103
CC(=O)NS(=O)(=O)c1ccc(N)cc1 [Sulfacetamide Sodium] | 96.5% and 94.7% | 101 | 96.3 | 101 | 101 | 101 | 108 | 96.6
CCCCNc1ncc(C(=O)NCc2ccc(-n3ccnc3)cc2)c(NC2CCC(O)CC2)n1 (stereo not given) | 84.4% | 72.8 | 73 | 83.9 | 25.6 | 20.8 | 48.4 | 52.1
COc1ccccc1OCC(O)COC(N)=O (stereo not given) [Methocarbamol (Robaxin)] | 99.3% and 104% | 107 | 94.9 | 106 | 109 | 104 | 98.4 | 106
CC=C(C)C(=O)O [Tiglic acid] | 102% and 106% | 109 | 101 | 103 | 102 | 109 | 110 | 98
COc1cc([C@H]2OC[C@H]3[C@@H]2CO[C@@H]3c2ccc(O[C@@H]3O[C@H](CO)[C@@H](O)[C@H](O)[C@H]3O)c(OC)c2)ccc1O[C@@H]1O[C@H](CO)[C@@H](O)[C@H](O)[C@H]1O [Pinoresinol diglucoside] | 105% and 104% | 101 | 105 | 108 | 105 | 103 | 104 | 109
C[C@@H](C(=O)Nc1ccc(Cl)cc1)C1CCC(c2ccnc3ccc(F)cc23)CC1 (stereo not given in full) | 77% and 77.9% | 69.6 | 81 | 70.5 | 61.9 | 76.4 | 56.8 | 54.5
O=c1cc(-c2ccccc2)oc2cc(O)cc(O)c12 [Chrysin] | 100% and 104% | 105 | 93 | 107 | 81.1 | 93.7 | 86.7 | 75.3
CCOC(=O)N1CCC(CN(Cc2ccc(Cl)cc2)Cc2ccc([N+](=O)[O-])s2)C1 (stereo not given) [Stenabolic (SR9009)] | 56% and 70.8% | 63.4 | 33.5 | 25.5 | 45.6 | 41.9 | 39.1 | 41.4
O=C(CCc1ccc(O)cc1)c1c(O)cc(O[C@@H]2O[C@H](CO)[C@@H](O)[C@H](O)[C@H]2O)cc1O [Trilobatin] | 96.2% and 98.8% | 96.8 | 99.7 | 105 | 89.2 | 98.9 | 92.6 | 106
COc1c2c(cc3oc(COC4OC(CO)C(O)C(O)C4O)cc(=O)c13)OC(C(C)(C)O)C2 (stereo not given) [Prim-o-glucosylcimifugin] | 83.8% and 84.2% | 88.3 | 84 | 94 | 88.3 | 88.2 | 91.8 | 98.1
CC(C)=CCC[C@](C)(O[C@@H]1O[C@H](CO)[C@@H](O)[C@H](O)[C@H]1O)[C@H]1CC[C@]2(C)[C@@H]1[C@H](O)C[C@@H]1[C@@]3(C)CC[C@H](O)C(C)(C)[C@@H]3[C@@H](O)C[C@]12C [Ginsenoside F1] | 107% and 106% | 102 | 105 | 97.8 | 109 | 104 | 105 | 106
CCC(=O)OCC(=O)[C@@]1(OC(=O)CC)[C@@H](C)C[C@H]2[C@@H]3CCC4=CC(=O)C=C[C@]4(C)[C@@]3(Cl)[C@@H](O)C[C@@]21C [Beclomethasone dipropionate] | 87.4% and 91.4% | 87.7 | 90 | 97.8 | 86 | 93 | 105 | 117
C[C@H](NC(=O)/C(C#N)=C/c1cccc(Br)n1)c1ccccc1 | 25.6% and 17.4% | 20.6 | 11.2 | 7.31 | 2.5 | 0.75 | 10.2 | 7.71
COCCNc1cc(NC(=O)N2CCCc3cc(CN4CCN(C)CC4=O)c(C=O)nc32)ncc1C#N | 94% and 103% | 89.4 | 96.9 | 106 | 100 | 98.2 | 112 | 109

Compound | cell viability (K562; SRSF2 genotype: SRSF2 P95H/wt) | cell viability (K562; SRSF2 genotype: SRSF2 wt/wt) [%] | cell viability (MARIMO; SRSF2 genotype: SRSF2 P95H/wt) [%] | cell viability (MARIMO; SRSF2 genotype: SRSF2 wt/wt) [%] | cell viability (MOLM14; SRSF2 genotype: SRSF2 P95H/wt) [%] | cell viability (MOLM14; SRSF2 genotype: SRSF2 wt/wt) [%] | cell viability (OCI-AML2; SRSF2 genotype: P95H/wt) [%] | cell viability (OCI-AML2; SRSF2 genotype: wt/wt) [%]
CC(C)=CC(=O)O[C@H]1Cc2cc3ccc(=O)oc3cc2OC1(C)C [Decursin] | 89.5% and 93.4% | 90 | 81.6 | 88.5 | 91.1 | 92.5 | 83.7 | 87
CSCC1CN(/N=C/c2ccc([N+](=O)[O-])o2)C(=O)O1 (stereo not given) [Nifuratel] | 85.1% and 77.7% | 78.8 | 78.3 | 82.2 | 77 | 80.1 | 79.1 | 87.3
c1ccc2c(Oc3nc(Nc4ccc(N5CCOCC5)cc4)c4ncn(C5CCCCC5)c4n3)cccc2c1 [Purmorphamine] | 91.9% and 105% | 98.2 | 86.5 | 94.4 | 45.9 | 48.7 | 58.9 | 64
CC(C)=CCC/C(C)=C/Cc1c(O)c(CC=C(C)C)c2c(c1O)C(=O)C1=C[C@@H]3C[C@H]4C(C)(C)O[C@@](C/C=C(/C)C(=O)O)(C3=O)[C@@]14O2 [Gambogenic acid] | 1.97% and 1.06% | 1.12 | 0.46 | 0.68 | 0.23 | 0.27 | 0.27 | 0.82
CN(C)CC(=O)Nc1ccc2[nH]c(=O)c3ccccc3c2c1 | 97.7% and 93.8% | 94.9 | 100 | 94.6 | 89.1 | 96 | 91.6 | 98.4
CCCC(=O)OCOC(=O)C1=C(C)NC(C)=C(C(=O)OC)C1c1cccc(Cl)c1Cl (stereo not given) [Clevidipine Butyrate] | 102% and 105% | 104 | 100 | 107 | 104 | 109 | 107 | 108
CC[C@@H]1C(=O)N(C)c2cnc(Nc3ccc(C(=O)NC4CCN(C)CC4)cc3OC)nc2N1C1CCCC1 | 1.43% and 2.65% | 1.81 | 6.52 | 5.37 | 0.17 | 0.13 | 0.53 | 2.92
CCNC(=O)c1noc(-c2cc(C(C)C)c(O)cc2O)c1-c1ccc(CN2CCOCC2)cc1 [Luminespib (AUY-922, NVP-AUY922)] | 16.9% and 29.2% | 25.6 | 32.3 | 26 | 1.2 | 1.31 | 12.3 | 20.7
COc1cc2ncnc(Oc3cccc(NC(=O)Nc4cc(C(C)(C)C(F)(F)F)on4)c3)c2cc1OC | 23.5% and 40.4% | 24.8 | 79.4 | 85 | 33.8 | 23.7 | 60.3 | 61.5
Cc1cc(C2CCCCC2)n(O)c(=O)c1 [Ciclopirox ethanolamine] | 59.6% and 58.8% | 47.2 | 21.4 | 26.4 | 8.86 | 2.23 | 18 | 18
CCc1nc(-c2cccc(C)c2)c(-c2ccnc(NC(=O)c3ccccc3)c2)s1 | 75.8% and 73% | 66.3 | 72.3 | 64 | 76.5 | 86.7 | 83.7 | 76.5
CCn1cc(NC(=S)Nc2cc(Cl)ccc2OC)c(C(N)=O)n1 | 92% and 90.5% | 89.8 | 99.1 | 99.4 | 96.9 | 95 | 95.2 | 92.5
CC1OC(OC2C(OC3CCC4(C)C(CCC5(C)C4CC=C4C6CC(C)(C)CCC6(C(=O)OC6OC(COC7OC(CO)C(O)C(O)C7O)C(O)C(O)C6O)CCC45C)C3(C)CO)OCC(O)C2O)C(O)C(O)C1O (stereo not given) [Dipsacoside B] | 101% and 103% | 104 | 97.5 | 98.2 | 106 | 98.3 | 101 | 103
COc1ccc(CC(C)NCC(O)c2ccc(O)c(NC=O)c2)cc1 (stereo not given) [Formoterol hemifumarate] | 97.2% and 93.9% | 91.5 | 89.5 | 98.5 | 86.6 | 85.8 | 106 | 101
NC(=O)c1ncn([C@@H]2O[C@H](CO)[C@@H](O)[C@H]2O)c1N [AICAR (Acadesine)] | 109% and 107% | 109 | 101 | 110 | 107 | 118 | 93.1 | 105
NC(=O)c1ccc(I)c([N+](=O)[O-])c1 [Iniparib (BSI-201)] | 101% and 102% | 113 | 97.6 | 81.1 | 98.6 | 100 | 127 | 114
CC(=O)NC(Cc1ccc(O)cc1)C(=O)NC(CCCN=C(N)N)C(=O)NC(Cc1ccccc1)C(N)=O (stereo not given) | 87.2% and 83.5% | 85.6 | 84.2 | 88.4 | 87.3 | 85.4 | 87.9 | 87.5
CO[C@H]1[C@H](O)[C@@H](O)[C@@H](O)[C@H](O)[C@@H]1O [D-Pinitol] | 114% and 107% | 112 | 108 | 110 | 105 | 102 | 112 | 113
O=c1c(-c2ccc(O[C@@H]3O[C@H](CO)[C@@H](O)[C@H](O)[C@H]3O)cc2)coc2cc(O)cc(O)c12 [Sophoricoside] | 104% and 106% | 116 | 106 | 103 | 100 | 104 | 109 | 105
CN[C@@H](C)C(=O)N[C@H](C(=O)N1CCC[C@H]1C(=O)Nc1snnc1-c1ccccc1)C1CCCCC1 | 98.6% and 96.3% | 97.7 | 101 | 105 | 89.6 | 104 | 102 | 123
